Structures are written as SMILES. Results filed as inconclusive are left out. Unmarked numbers belong to inactive results. The source made the active and inactive calls. Unless noted, the call rests on the fitted dose curve.

The source of these data is PubChem BioAssay (Tox21).

Assay [1] can be described thus: qHTS assay to identify small molecule agonists of the vitamin D receptor (VDR) signaling pathway - cell viability counter screen (AID 743224; active means well fitted cell-killing curve with a large enough effect in the repeat runs; further: nearly all actives have a fitted effect of over 50% in size; further: potency means the concentration at half of the fitted maximal effect). An outline of the steps:
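In parallel with the bla FRET readout, cytotoxicity toward VDR-bla cells after 16 h compound exposure was assessed by CellTiter-Glo, with luminescence recorded after a 30 min room-temperature incubation.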
(In qHTS, concentration-response curves come from the screen itself.)

Assay [2] can be described thus: qHTS assay to identify small molecule antagonists of the vitamin D receptor (VDR) signaling pathway - cell viability counter screen (AID 743225; active means well fitted cell-killing curve with a large enough effect in the repeat runs; further: on the % scale 0 is the no-effect control and ±100 the full control effect; nearly all actives have a fitted effect of over 50% in size). The essentials:
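Viability counter screen run in the same wells as the beta-lactamase reporter assay: HEK 293T VDR-UAS-bla cells, 16 h compound exposure at 37C with 3 nM (final) 1-alpha,25-dihydroxyvitamin D3. CellTiter-Glo luminescence, 30 min, room temperature.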

The nature of assay [3]: qHTS assay to identify small molecule agonists of the NFkB signaling pathway - cell viability counter screen (AID 1159515). Further: series mostly up to about 61 µM; on the % scale 0 is the no-effect control and ±100 the full control effect; nearly all actives have a fitted effect of over 55% in size. The essentials: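 Plate 2,000 NFkB-bla ME-180 cells/well; incubate overnight. Add compounds, 5 hr at 37 C. Add FRET substrate, 1.5 hr RT. Add CellTiter-Glo, 30 min RT; read luminescence.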
A short description of assay [4]: qHTS assay to identify small molecule agonists of the endoplasmic reticulum stress response signaling pathway (AID 1159516; active means well fitted activation curve with a large enough effect in the signal ratio in the repeat runs, not every such curve was filed as active; the % refers to the signal ratio; further: on the % scale 0 is the no-effect control and ±100 the full control effect). The essentials:
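Beta-lactamase expression from the ER stress response element in HeLa reporter cells is quantified with the LiveBLAzer B/G FRET substrate, read at 405 nm excitation after 2 hr at room temperature, following 5 hr compound treatment at 37 C.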

The nature of assay [5]: qHTS assay to identify small molecule agonists of the endoplasmic reticulum stress response signaling pathway - cell viability counter screen (AID 1159517). Further: series mostly up to about 61 µM; on the % scale 0 is the no-effect control and ±100 the full control effect; nearly all actives have a fitted effect of over 50% in size. An outline of the steps:
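In parallel with the ESRE reporter read, cytotoxicity was scored by CellTiter-Glo luminescence (30 min, room temperature) on HeLa ESRE-bla cells dosed for 5 hr.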

Assay [6] can be described thus: qHTS assay to identify small molecule antagonists of the retinoid-related orphan receptor gamma (ROR-gamma) signaling pathway - cell viability counter screen (AID 1159520; active means well fitted cell-killing curve with a large enough effect in the repeat runs; further: on the % scale 0 is the no-effect control and ±100 the full control effect; nearly all actives have a fitted effect of over 50% in size). An outline of the steps: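 Tet-on ROR gamma CHO cells were given compounds for 2 hr, then doxycycline hyclate at 1 uM final, and incubated 16 hr at 37 C. Viability was measured as ATP content by CellTiter-Glo luminescence.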

Assay [7] is described as follows: qHTS assay to identify small molecule agonists of the AP-1 signaling pathway - cell viability counter screen (AID 1159525). Further: nearly all actives have a fitted effect of over 55% in size. An outline of the steps:
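Same-well cytotoxicity counter screen of the Tox21 10K library in ME-180 cells. The readout is ATP-dependent luminescence after 5 h compound treatment. Data are normalised to DMSO and tetra n-octyl ammonium bromide controls.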

Assay [8] is described as follows: qHTS assay to identify small molecule agonists of the AP-1 signaling pathway (AID 1159526). Further: potency means the concentration at half of the fitted maximal effect. On activation: on the % scale 0 is the no-effect control and ±100 the full control effect.
In assay [9] the target is Retinoic acid receptor RXR-alpha (Homo sapiens) (UniProt P19793). As to the kind of experiment: qHTS assay to identify small molecule agonists of the RXR signaling pathway (AID 1159527). Further: on the % scale 0 is the no-effect control and ±100 the full control effect; nearly all actives have a fitted effect of over 35% in size. An outline of the steps: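 Agonist mode; 9-cis retinoic acid positive control. HEK 293T UAS-bla reporter cells, 2% charcoal-stripped FBS, 16 hr compound exposure at 37 C/5% CO2. LiveBLAzer B/G FRET substrate 2 hr RT; ex 405, em 460/530 nm.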
Retinoic acid receptor RXR-alpha (Homo sapiens), sequence (P19793 whole entry, looked up): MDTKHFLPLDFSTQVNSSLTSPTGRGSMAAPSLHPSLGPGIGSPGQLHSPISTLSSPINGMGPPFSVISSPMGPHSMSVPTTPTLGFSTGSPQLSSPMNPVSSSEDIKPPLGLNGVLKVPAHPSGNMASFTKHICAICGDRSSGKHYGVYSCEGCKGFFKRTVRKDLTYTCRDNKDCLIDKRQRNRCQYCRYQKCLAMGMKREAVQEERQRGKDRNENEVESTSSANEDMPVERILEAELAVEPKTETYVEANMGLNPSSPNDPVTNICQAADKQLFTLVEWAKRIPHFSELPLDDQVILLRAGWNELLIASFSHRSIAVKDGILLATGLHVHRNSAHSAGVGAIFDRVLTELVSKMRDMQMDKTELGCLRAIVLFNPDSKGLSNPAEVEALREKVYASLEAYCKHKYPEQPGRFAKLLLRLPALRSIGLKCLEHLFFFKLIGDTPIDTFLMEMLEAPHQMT

For `CCCCO`, the Potency entry in assay [1], in assay [2], in assay [3], in assay [4], in assay [5] and in assay [6] was “inactive” throughout. Also, the Potency result in assay [7], in [8] and in assay [9] was “inactive” throughout.
As to `CCNc1cc(O)ccc1C`, the Potency entry in [1], in assay [2], in assay [3], in [4], in [5] and in [6] was “inactive” each time. Besides, the Potency entry in [7], in assay [8] and in [9] was “inactive” each time.
As for `CCCCCCCN`, the Potency result in [1], in assay [2], in assay [3], in assay [4], in [5] and in assay [6] was “inactive” throughout. The Potency result in assay [7], in assay [8] and in assay [9] was “inactive” throughout.
Consider `CCCCCCCCCCCc1ccccc1`, for which the Potency entry in [1], in assay [2], in [3], in [4], in assay [5] and in [6] was “inactive” throughout. In addition, the Potency entry in assay [7], in [8] and in assay [9] was “inactive” in each case.
As for `O=C1C(O)=C(O)C(=O)C(O)=C1O`, the Potency entry in assay [1], in assay [2], in assay [3], in assay [4], in assay [5] and in assay [6] was “inactive” each time. Further, the Potency result in assay [7], in assay [8] and in assay [9] was “inactive” throughout.
With `O=C(O)C(S)C(S)C(=O)O` (configuration not stated), the Potency result in [1], in assay [2], in assay [3], in [4], in [5] and in assay [6] was “inactive” in each case. In addition, the Potency result in assay [7], in [8] and in assay [9] was “inactive” each time.
`Nc1ccccc1S(=O)(=O)c1ccccc1`: the Potency result in [1], in assay [2], in assay [3], in [4], in [5] and in [6] was “inactive” in each case. For the same compound, the Potency result in [7], in assay [8] and in assay [9] was “inactive” in each case.
Turning to `Nc1cccc([N+](=O)[O-])c1`, the Potency entry in assay [1], in assay [3], in assay [4], in assay [5], in assay [6] and in [7] was “inactive” each time. The Potency entry in assay [8] and in [9] was “inactive” in each case.
As to `CCCC(=O)Nc1ccc(O)c(C(C)=O)c1`, the Potency result in assay [1], in [2], in assay [3], in [4], in assay [5] and in assay [6] was “inactive” each time. Also, the Potency result in assay [7], in [8] and in assay [9] was “inactive” each time.
With `O=P(O)(OCc1ccccc1)OCc1ccccc1`, the Potency entry in [1], in [3], in assay [4], in assay [5], in assay [6] and in assay [7] was “inactive” in each case. Moreover, the Potency result in [8] and in [9] was “inactive” throughout.
Take `O=CC1CC=CCC1` (configuration not stated): the Potency entry in assay [1], in assay [2], in assay [3], in assay [4], in assay [5] and in assay [6] was “inactive” throughout. Also, the Potency entry in [7], in assay [8] and in assay [9] was “inactive” each time.
For `COc1cc(Cl)c(OC)cc1N`, the Potency result in [1], in assay [3], in assay [4], in assay [5], in [6] and in assay [7] was “inactive” each time. In addition, the Potency result in [8] and in assay [9] was “inactive” each time.
For `CCOC(=O)C(F)(F)F`, the Potency entry in [1], in assay [3], in assay [4], in assay [5], in [6] and in [7] was “inactive” each time. Moreover, the Potency entry in assay [8] and in [9] was “inactive” in each case.
Consider `C=C(C)C(=O)OCCO`, for which the Potency entry in assay [1], in assay [2], in assay [3], in assay [4], in assay [5] and in assay [6] was “inactive” throughout. In addition, the Potency entry in assay [7], in assay [8] and in assay [9] was “inactive” each time.
Take `OC(C#CCN1CCCC1)(c1ccccc1)c1ccccc1`: the Potency entry in [1], in assay [2], in assay [3], in [4], in [5] and in assay [6] was “inactive” throughout. Besides, the Potency result in [7] and in [9] was “inactive” throughout. Further, the Potency in assay [8] was 16.9 µM (active).
Consider `c1ccc(-c2ccccn2)nc1`, for which the Potency result in [1], in assay [2], in assay [3], in assay [4], in assay [5] and in [6] was “inactive” each time. Further, the Potency result in [7] and in [9] was “inactive” in each case.
Regarding `CNCCCN1c2ccccc2CCc2ccccc21`, the Potency in assay [1] is 15 µM (active). Also, the Potency entry in [3], in assay [4], in [5], in assay [6] and in assay [7] was “inactive” throughout.
For the compound `Cc1c(N)cccc1[N+](=O)[O-]`, the Potency result in assay [1], in assay [2], in assay [3], in [4], in [5] and in assay [6] was “inactive” each time. Moreover, the Potency entry in assay [7] and in assay [8] was “inactive” each time.
As to `CCCCC(CC)COC(=O)CCCCCCCCC(=O)OCC(CC)CCCC` (configuration not stated), the Potency entry in assay [1], in assay [2], in assay [3], in [4], in assay [5] and in assay [6] was “inactive” each time. The Potency result in [7], in assay [8] and in assay [9] was “inactive” throughout.
Turning to `O=C1[C@H]2CCCC[C@H]2C(=O)N1CCCCN1CCN(c2nsc3ccccc23)CC1`, the Potency result in assay [1], in assay [2], in [3], in assay [4], in assay [5] and in assay [6] was “inactive” in each case. For the same compound, the Potency entry in assay [7] and in [8] was “inactive” each time.
Turning to `CC(C)(COC(=O)c1ccccc1)COC(=O)c1ccccc1`, the Potency entry in assay [1], in assay [2], in assay [3], in assay [4], in [5] and in assay [6] was “inactive” each time. Besides, the Potency entry in assay [7] and in assay [8] was “inactive” in each case.
`NCC(=O)O`: the Potency result in assay [1], in [2], in [3], in assay [4] and in [5] was “inactive” in each case. In addition, in assay [6], the activity, negative = cytotoxicity is -1.28% [at 19 µM]. The viability change, negative = cytotoxic in assay [7] is -1.65% [at 15.8 µM]. The values for the activation in [8] and in assay [9] were -0.769% [at 15.8 µM] and -2.92% [at 15.8 µM], respectively.
For `O=C1CCC(=O)O1`, the Potency entry in [1], in assay [2], in assay [3], in assay [4], in assay [5] and in [6] was “inactive” throughout. In addition, the Potency entry in [7], in assay [8] and in [9] was “inactive” in each case.
Take `COCC(C)OC(C)=O` (configuration not stated): the Potency entry in assay [1], in assay [3], in [4], in assay [5], in assay [6] and in assay [8] was “inactive” in each case. In addition, in assay [9], the Potency entry is “inactive”.
Regarding `C/C=C/C=C/CO`, the Potency entry in assay [1], in [2], in [3], in [4], in assay [5] and in assay [6] was “inactive” each time. In addition, the Potency result in assay [7], in [8] and in assay [9] was “inactive” throughout.
